Data: PubChem BioAssay AID1159580 (chemical genetic matrix, 2015)
The campaign covered roughly 5,500 compounds. About 2,000 (36%) were called active. Another 18% or so got no clear call; they are omitted. No stated cut-off is given here; in the data, active means normalized growth mostly below about 0.91 (no sharp cut-off); inconclusive means no clear call, values can overlap the other calls; inactive means mostly above about 0.92. Some of the results follow.

Test: chemical genetic growth profiling, strain panel (AID 1159580);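 further: tested at 20 µM; growth read once vehicle control cultures reached saturation at 30 °C; 1 = growth at the plate median or of vehicle wells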
Conditions: S. cerevisiae deletion strains, growth OD
[1] = locus YPL055C, strain LGE1, stronger effect = lower value
[2] = locus YPL241C, strain CIN2, stronger effect = lower value

Measured: normalized growth

CC(C)NC(C)Cc1ccc(I)cc1 (stereo not given)
inactive: locus YAL013W, strain DEP1, stronger effect = lower value 0.999 | locus YAL040C, strain CLN3, stronger effect = lower value 1.01 | locus YCL061C, strain MRC1 (second series), stronger effect = lower value 1.01 | locus YDR150W, strain NUM1, stronger effect = lower value 1.01 | locus YDR363W, strain ESC2, stronger effect = lower value 0.995 | locus YER002W, strain NOP16, stronger effect = lower value 1 | locus YNL175C, strain NOP13, stronger effect = lower value 1.01 | locus YNL197C, strain WHI3, stronger effect = lower value 1.01 | locus YNL224C, strain SQS1, stronger effect = lower value 1 | locus YNL322C, strain KRE1, stronger effect = lower value 1 | locus YOR083W, strain WHI5 (second series), stronger effect = lower value 0.998 | [1] 0.991 | [2] 1.02

COC(=O)CC1C(C)(C)C(=O)C2CC3(O)C4=CC(=O)OC(c5ccoc5)C4(C)CCC3C1(C)C2=O (stereo not given)
inactive: locus YBR021W, strain FUR4, stronger effect = lower value 1 | locus YBR229C, strain ROT2, stronger effect = lower value 1 | locus YCL029C, strain bik1, stronger effect = lower value 0.983 | locus YDL035C, strain GPR1, stronger effect = lower value 1.01 | locus YDL074C, strain BRE1, stronger effect = lower value 1 | locus YDL101C, strain DUN1, stronger effect = lower value 1 | locus YDL185W, strain tfp1, stronger effect = lower value 0.981 | locus YDL192W, strain arf1, stronger effect = lower value 0.99 | locus YDR101C, strain arx1, stronger effect = lower value 0.997 | locus YDR162C, strain NBP2, stronger effect = lower value 1.02 | locus YDR318W, strain mcm21, stronger effect = lower value 0.977 | locus YDR388W, stronger effect = lower value 0.982 | locus YDR502C, strain sam2, stronger effect = lower value 0.992 | locus YER110C, stronger effect = lower value 0.983 | locus YER155C, strain BEM2, stronger effect = lower value 1 | locus YER167W, strain BCK2, stronger effect = lower value 1.01 | locus YGL078C, strain dbp3, stronger effect = lower value 0.982 | locus YGL086W, strain mad1, stronger effect = lower value 0.993 | locus YGL248W, strain PDE1, stronger effect = lower value 1 | locus YGR135W, strain pre9, stronger effect = lower value 0.985 | locus YGR252W, strain gcn5, stronger effect = lower value 0.906 | locus YHR030C, strain SLT2, stronger effect = lower value 1.01 | locus YHR079C, strain IRE1 (second series), stronger effect = lower value 0.977 | locus YHR094C, strain hxt1, stronger effect = lower value 0.985 | locus YHR129C, strain ARP1, stronger effect = lower value 1 | locus YHR200W, strain rpn10, stronger effect = lower value 0.986 | locus YIL066C, strain RNR3, stronger effect = lower value 1.01 | locus YIL073C, strain SPO22, stronger effect = lower value 1.03 | locus YIL125W, strain kgd1, stronger effect = lower value 0.984 | locus YIR030C, strain dcg1, stronger effect = lower value 0.989 | locus YJL095W, strain BCK1, stronger effect = lower value 1.02 | locus YJL134W, strain LCB3, stronger effect = lower value 1 | locus YJL168C, strain set2, stronger effect = lower value 0.982 | locus YJL187C, strain SWE1 (second series), stronger effect = lower value 1 | locus YJR043C, strain POL32, stronger effect = lower value 0.997 | locus YKL009W, strain mrt4, stronger effect = lower value 0.989 | locus YKL068W, stronger effect = lower value 0.993 | locus YKL085W, strain MDH1 (second series), stronger effect = lower value 0.991 | locus YKL085W, strain MDH1, stronger effect = lower value 0.991 | locus YKR001C, strain vps1, stronger effect = lower value 0.97 | locus YLR039C, strain RIC1, stronger effect = lower value 1.05 | locus YLR058C, strain SHM2, stronger effect = lower value 1 | locus YLR102C, strain apc9, stronger effect = lower value 0.988 | locus YLR262C, strain YPT6, stronger effect = lower value 1.13 | locus YLR268W, strain sec22, stronger effect = lower value 0.977 | locus YLR342W, strain FKS1 (second series), stronger effect = lower value 0.992 | locus YLR371W, strain rom2, stronger effect = lower value 0.986 | locus YLR418C, strain cdc73, stronger effect = lower value 0.966 | locus YML016C, strain PPZ1, stronger effect = lower value 1 | locus YML032C, strain rad52, stronger effect = lower value 0.982 | locus YML124C, strain tub3, stronger effect = lower value 0.988 | locus YMR078C, strain ctf18, stronger effect = lower value 0.991 | locus YMR223W, strain ubp8, stronger effect = lower value 0.992 | locus YMR307W, strain GAS1, stronger effect = lower value 0.985 | locus YNL067W, strain RPL9B, stronger effect = lower value 1.01 | locus YNL128W, strain TEP1, stronger effect = lower value 1.01 | locus YNL233W, strain BNI4, stronger effect = lower value 1.01 | locus YNL250W, strain rad50, stronger effect = lower value 0.986 | locus YNL271C, strain bni1, stronger effect = lower value 0.979 | locus YNL298W, strain CLA4, stronger effect = lower value 0.982 | locus YNL307C, strain MCK1, stronger effect = lower value 0.986 | locus YNR052C, strain pop2, stronger effect = lower value 0.978 | locus YOL012C, strain htz1 1.11 | locus YOL147C, strain pex11, stronger effect = lower value 0.983 | locus YOR061W, strain CKA2, stronger effect = lower value 1.01 | locus YOR069W, strain VPS5, stronger effect = lower value 1 | locus YOR136W, strain idh2, stronger effect = lower value 0.978 | locus YOR144C, strain elg1, stronger effect = lower value 0.985 | locus YOR184W, strain ser1, stronger effect = lower value 0.992 | locus YOR316C, strain cot1, stronger effect = lower value 0.991 | [1] 0.994 | [2] 1 | locus YPR119W, strain clb2, stronger effect = lower value 0.999 | locus YPR141C, strain kar3, stronger effect = lower value 0.99 | locus YPR163C, strain tif3, stronger effect = lower value 0.982 | locus YPR167C, strain met16, stronger effect = lower value 0.985 | strain wtn01, stronger effect = lower value 0.99
